Test results from the antibiotic and cytotoxicity screens of Wong et al. (2023).
Hit rate of the full screen: of about 39,000 compounds, about 3,300 (8.5%) were called active. This excerpt belongs to a sample that is enriched for actives.

system: HepG2; experiment: cytotoxicity call (relative viability < 0.9); conditions: 10 µM

Row | Compound | cytotoxicity call
1 | O=C(O)c1ccc2ccccc2c1 | inactive
2 | COc1cc2c(cc1OC)[C@@]13ON=C(c4ccc(OCCOC(=O)NCCCCCC(=O)NO)cc4)[C@@H]1CCN3CC2 | inactive
3 | C[C@H]1CN([C@@H](C)CO)C(=O)c2c(c3ccccc3n2C)-c2ccccc2CO[C@@H]1CN(C)Cc1ccccc1 | inactive
4 | C[C@H]1CN([C@@H](C)CO)C(=O)c2cc(NC(=O)C3CCCCC3)ccc2O[C@H]1CN(C)C(=O)Nc1ccc(C(F)(F)F)cc1 | inactive
5 | C[C@H](CO)N1C[C@H](C)[C@@H](CN(C)C(=O)Nc2ccc3c(c2)OCO3)Oc2ccc(NC(=O)C3CC3)cc2CC1=O | inactive
6 | COc1ccc(S(=O)(=O)Nc2ccc3c(c2)C(=O)N([C@H](C)CO)C[C@H](C)[C@@H](CN(C)Cc2ccc(C(F)(F)F)cc2)OCCCC[C@H](C)O3)cc1 | inactive
7 | CC(=O)N[C@@H](CC(C)C)C(=O)O [listing 2 of 2 here] | inactive
8 | C[C@@H]1CN([C@@H](C)CO)C(=O)Cc2cc(NC(=O)Cc3cn(C)c4ccccc34)ccc2O[C@H]1CN(C)Cc1ccc(-c2ccccc2)cc1 | inactive
9 | C[C@@H]1CN([C@H](C)CO)C(=O)Cc2cc(NC(=O)NC3CCCCC3)ccc2O[C@H]1CN(C)Cc1ccc(-c2ccccc2)cc1 | active
10 | O=C(C[C@@H]1CC[C@H]2[C@@H](COC[C@@H](O)CN2S(=O)(=O)c2cccc(Cl)c2)O1)NC1Cc2ccccc2C1 | inactive
11 | CC(C)NC(=O)Nc1ccc2c(c1)C(=O)N([C@H](C)CO)C[C@H](C)[C@@H](CN(C)C(=O)Nc1cccc3ccccc13)OCCCC[C@H](C)O2 | inactive
12 | NC(C(=O)O)C(O)c1ccc(O)c(O)c1 (centres undefined) | active
13 | CC(=O)N[C@@H](CC(C)C)C(=O)O [listing 1 of 2 here] | inactive
14 | CO[C@@H]1CN(C)C(=O)c2ccc(NC(=O)C3CC3)cc2OC[C@H](C)N(C(=O)C2CCOCC2)C[C@@H]1C | inactive
15 | Cc1nc(-c2ccccc2)cs1 | inactive
16 | C[C@@H]1CN([C@H](C)CO)S(=O)(=O)c2ccc(C#Cc3ccccc3)cc2O[C@@H]1CN(C)C(=O)Cc1ccccn1 | inactive
17 | COc1ccccc1CN(C)C[C@@H]1OCc2ccccc2-c2c(n(C)c3ccccc23)C(=O)N([C@H](C)CO)C[C@H]1C | inactive
18 | C[C@@H]1CN([C@@H](C)CO)C(=O)c2cc(NC(=O)c3ccccc3)ccc2O[C@@H](C)CCCCO[C@@H]1CN(C)Cc1ccc2c(c1)OCO2 | inactive
19 | C[C@@H]1CN([C@@H](C)CO)S(=O)(=O)c2ccc(C#Cc3ccccc3)cc2O[C@H]1CN(C)S(C)(=O)=O | inactive
20 | C[C@@H]1CN([C@@H](C)CO)C(=O)c2cccc(NC(=O)Nc3ccc(F)cc3)c2O[C@H]1CN(C)Cc1ccc(Cl)c(Cl)c1 | active
